# In the supplement of paper PMC8728848:
# About 410 targets per protein were measured; listed, in parts, are those with the strongest signals and a random draw of the rest.
# B1: Mg1lysM (Mycosphaerella graminicola) (protein)
# chain: QRNPITITPQFDCGATNSQQYVARSGDTLTKIAQEIYHDVVGVCDIARANNLADPNRIDAGTPYTIPINCQTYDRNSCL
# Experiments:
# Test in all cases: glycan array binding signal (z-score within array); higher = stronger binding
# Conditions in all cases: glycan notation: IUPAC condensed, linker removed
# [1] = molecular target: Fuc(a1-2)Gal(b1-3)GlcNAc(b1-3)Gal(b1-4)Glc
# In short: (§1)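 Glycan array data came from 3228 arrays in the Consortium for Functional Glycomics database, and only arrays with an available protein sequence were kept. Glycan names were put into IUPAC-condensed notation, and columns mapping to the same glycan were averaged. The binding signal is a within-array Z-score, averaged across arrays of one protein sequence run at different concentrations or buffers and across linkers. A negative Z-score can be read as non-binding.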
# [2] = molecular target: Fuc(a1-2)Gal(b1-3)[Fuc(a1-4)]GlcNAc(b1-3)[Gal(b1-4)GlcNAc(b1-6)]Gal(b1-4)Glc
# In short: as §1
# [3] = molecular target: Fuc(a1-2)Gal(b1-4)Glc
# In short: as §1
# [4] = molecular target: Fuc(a1-2)Gal(b1-4)GlcNAc(b1-3)Gal(b1-4)GlcNAc(b1-2)Man(a1-3)[Fuc(a1-2)Gal(b1-4)GlcNAc(b1-3)Gal(b1-4)GlcNAc(b1-2)Man(a1-6)]Man(b1-4)GlcNAc(b1-4)GlcNAc
# In short: as §1
# [5] = molecular target: Fuc(a1-2)Gal(b1-4)[Fuc(a1-3)]GlcNAc(b1-2)Man(a1-3)[Fuc(a1-2)Gal(b1-4)[Fuc(a1-3)]GlcNAc(b1-2)Man(a1-6)]Man(b1-4)GlcNAc(b1-4)[Fuc(a1-6)]GlcNAc
# In short: as §1
# [6] = molecular target: Fuc(a1-2)Gal3S(b1-4)GlcNAc
# In short: as §1
# [7] = molecular target: Fuc(a1-2)[GalNAc(a1-3)]Gal(b1-4)GlcNAc(b1-2)Man(a1-3)[Fuc(a1-2)[GalNAc(a1-3)]Gal(b1-4)GlcNAc(b1-2)Man(a1-6)]Man(b1-4)GlcNAc(b1-4)[Fuc(a1-6)]GlcNAc
# In short: as §1
# [8] = molecular target: Fuc(a1-3)[Gal3S(b1-4)]GlcNAc
# In short: as §1
# [9] = molecular target: Fuc(a1-4)GlcNAc
# In short: as §1
# [10] = molecular target: Gal(a1-3)Gal
# In short: as §1
# [11] = molecular target: Gal(a1-3)Gal(b1-3)[Fuc(a1-4)]GlcNAc(b1-2)Man(a1-3)[Gal(a1-3)Gal(b1-3)[Fuc(a1-4)]GlcNAc(b1-2)Man(a1-6)]Man(b1-4)GlcNAc(b1-4)GlcNAc
# In short: as §1
# [12] = molecular target: Gal(a1-4)Gal(b1-4)GlcNAc(b1-2)Man(a1-3)[Gal(a1-4)Gal(b1-4)GlcNAc(b1-2)Man(a1-6)]Man(b1-4)GlcNAc(b1-4)GlcNAc
# In short: as §1
# [13] = molecular target: Gal(a1-6)Glc
# In short: as §1
# [14] = molecular target: Gal(b1-3)Gal
# In short: as §1
# [15] = molecular target: Gal(b1-3)GlcNAc(b1-2)Man(a1-3)[GlcNAc(b1-4)][Gal(b1-3)GlcNAc(b1-2)Man(a1-6)]Man(b1-4)GlcNAc(b1-4)GlcNAc
# In short: as §1
# [16] = molecular target: Gal(b1-3)GlcNAc(b1-3)Gal(b1-4)GlcNAc(b1-2)[Gal(b1-3)GlcNAc(b1-3)Gal(b1-4)GlcNAc(b1-6)]Man(a1-6)[Gal(b1-3)GlcNAc(b1-3)Gal(b1-4)GlcNAc(b1-2)Man(a1-3)]Man(b1-4)GlcNAc(b1-4)[Fuc(a1-6)]GlcNAc
# In short: as §1
# [17] = molecular target: Gal(b1-3)GlcNAc(b1-6)[Gal(b1-3)]GalNAc
# In short: as §1
# [18] = molecular target: Gal(b1-4)GlcNAc(b1-2)Man(a1-6)Man(b1-4)GlcNAc(b1-4)GlcNAc
# In short: as §1
# [19] = molecular target: Gal6S(b1-4)GlcNAc
# In short: as §1
# [20] = molecular target: GalNAc(a1-3)GalNAc
# In short: as §1
# [21] = molecular target: GalNAc3S(b1-4)[Fuc(a1-3)]GlcNAc
# In short: as §1
# [22] = molecular target: Glc(a1-4)Glc(a1-4)Glc(a1-4)Glc
# In short: as §1
# [23] = molecular target: GlcA(b1-6)Gal
# In short: as §1
# [24] = molecular target: GlcNAc(a1-4)Gal(b1-4)GlcNAc(b1-3)Gal(b1-4)Glc
# In short: as §1
# [25] = molecular target: GlcNAc(b1-2)Man(a1-3)[GlcNAc(b1-2)Man(a1-6)]Man(b1-4)GlcNAc(b1-4)GlcNAc
# In short: as §1
# [26] = molecular target: GlcNAc(b1-2)[GlcNAc(b1-4)]Man(a1-3)[GlcNAc(b1-4)][GlcNAc(b1-2)[GlcNAc(b1-6)]Man(a1-6)]Man(b1-4)GlcNAc(b1-4)[Fuc(a1-6)]GlcNAc
# In short: as §1
# [27] = molecular target: GlcNAc(b1-3)Gal(b1-4)GlcNAc(b1-2)[GlcNAc(b1-3)Gal(b1-4)GlcNAc(b1-6)]Man(a1-6)[GlcNAc(b1-3)Gal(b1-4)GlcNAc(b1-2)Man(a1-3)]Man(b1-4)GlcNAc(b1-4)GlcNAc
# In short: as §1
# [28] = molecular target: GlcNAc(b1-3)Gal(b1-4)GlcNAc(b1-3)Gal(b1-4)GlcNAc(b1-3)Gal(b1-4)GlcNAc(b1-2)Man(a1-3)[GlcNAc(b1-3)Gal(b1-4)GlcNAc(b1-3)Gal(b1-4)GlcNAc(b1-3)Gal(b1-4)GlcNAc(b1-2)Man(a1-6)]Man(b1-4)GlcNAc(b1-4)[Fuc(a1-6)]GlcNAc
# In short: as §1
# [29] = molecular target: GlcNAc(b1-3)Man
# In short: as §1
# [30] = molecular target: GlcNAc(b1-4)GlcNAc(b1-4)GlcNAc
# In short: as §1
# [31] = molecular target: GlcNAc(b1-4)GlcNAc(b1-4)GlcNAc(b1-4)GlcNAc(b1-4)GlcNAc
# In short: as §1
# [32] = molecular target: GlcNAc(b1-4)GlcNAc(b1-4)GlcNAc(b1-4)GlcNAc(b1-4)GlcNAc(b1-4)GlcNAc
# In short: as §1
# [33] = molecular target: Kdn(a2-3)Gal(b1-4)[Fuc(a1-3)]GlcNAc
# In short: as §1
# [34] = molecular target: Neu5Ac(a2-3)Gal(b1-3)GlcNAc(b1-2)Man(a1-3)[GlcNAc(b1-4)][Neu5Ac(a2-3)Gal(b1-3)GlcNAc(b1-2)Man(a1-6)]Man(b1-4)GlcNAc(b1-4)GlcNAc
# In short: as §1
# [35] = molecular target: Neu5Ac(a2-3)Gal(b1-3)GlcNAc(b1-2)[Neu5Ac(a2-3)Gal(b1-3)GlcNAc(b1-4)]Man(a1-6)[Neu5Ac(a2-3)Gal(b1-3)GlcNAc(b1-2)Man(a1-3)]Man(b1-4)GlcNAc(b1-4)GlcNAc
# In short: as §1
# [36] = molecular target: Neu5Ac(a2-3)Gal(b1-3)[Fuc(a1-4)]GlcNAc
# In short: as §1
# [37] = molecular target: Neu5Ac(a2-3)Gal(b1-4)GlcNAc(b1-2)Man(a1-3)[GlcNAc(b1-4)][Neu5Ac(a2-3)Gal(b1-4)GlcNAc(b1-2)Man(a1-6)]Man(b1-4)GlcNAc(b1-4)GlcNAc
# In short: as §1
# [38] = molecular target: Neu5Ac(a2-3)Gal(b1-4)GlcNAc(b1-6)[Neu5Ac(a2-3)Gal(b1-3)]GalNAc
# In short: as §1
# [39] = molecular target: Neu5Ac(a2-3)Gal(b1-4)GlcNAc6S
# In short: as §1
# [40] = molecular target: Neu5Ac(a2-6)Gal(b1-4)GlcNAc(b1-2)Man(a1-3)[GlcNAc(b1-2)Man(a1-6)]Man(b1-4)GlcNAc(b1-4)GlcNAc
# In short: as §1
# [41] = molecular target: Neu5Ac(a2-6)Gal(b1-4)GlcNAc(b1-3)Gal(b1-4)GlcNAc(b1-3)GalNAc
# In short: as §1
# [42] = molecular target: Neu5Ac(a2-6)Gal(b1-4)GlcNAc(b1-3)GalNAc
# In short: as §1
# [43] = molecular target: Neu5Ac(a2-6)GalNAc(b1-4)GlcNAc
# In short: as §1
# [44] = molecular target: Neu5Ac(a2-6)GlcNAc(b1-4)GlcNAc(b1-4)GlcNAc
# In short: as §1
# [45] = molecular target: Neu5Ac(b2-6)GalNAc
# In short: as §1
# [46] = molecular target: Neu5Gc(a2-3)Gal(b1-3)GlcNAc
# In short: as §1
# [47] = molecular target: Neu5Gc(a2-8)Neu5Gc(a2-6)Gal(b1-4)GlcNAc
# In short: as §1
binder,measurement,setting,value
B1,glycan array binding signal (z-score),[1],-0.073
same,glycan array binding signal (z-score),[2],-0.074
same,glycan array binding signal (z-score),[3],-0.06
same,glycan array binding signal (z-score),[4],-0.081
same,glycan array binding signal (z-score),[5],0.076
same,glycan array binding signal (z-score),[6],-0.038
same,glycan array binding signal (z-score),[7],-0.079
same,glycan array binding signal (z-score),[8],-0.075
same,glycan array binding signal (z-score),[9],-0.078
same,glycan array binding signal (z-score),[10],-0.086
same,glycan array binding signal (z-score),[11],-0.048
same,glycan array binding signal (z-score),[12],-0.061
same,glycan array binding signal (z-score),[13],-0.075
same,glycan array binding signal (z-score),[14],-0.061
same,glycan array binding signal (z-score),[15],0.125
same,glycan array binding signal (z-score),[16],0.02
same,glycan array binding signal (z-score),[17],-0.054
same,glycan array binding signal (z-score),[18],-0.083
same,glycan array binding signal (z-score),[19],-0.051
same,glycan array binding signal (z-score),[20],0.308
same,glycan array binding signal (z-score),[21],0.01
same,glycan array binding signal (z-score),[22],-0.073
same,glycan array binding signal (z-score),[23],-0.062
same,glycan array binding signal (z-score),[24],-0.084
same,glycan array binding signal (z-score),[25],-0.057
same,glycan array binding signal (z-score),[26],-0.071
same,glycan array binding signal (z-score),[27],-0.06
same,glycan array binding signal (z-score),[28],-0.081
same,glycan array binding signal (z-score),[29],-0.057
same,glycan array binding signal (z-score),[30],16.5
same,glycan array binding signal (z-score),[31],11.9
same,glycan array binding signal (z-score),[32],7.47
same,glycan array binding signal (z-score),[33],-0.081
same,glycan array binding signal (z-score),[34],-0.076
same,glycan array binding signal (z-score),[35],0.149
same,glycan array binding signal (z-score),[36],-0.096
same,glycan array binding signal (z-score),[37],-0.076
same,glycan array binding signal (z-score),[38],-0.062
same,glycan array binding signal (z-score),[39],-0.075
same,glycan array binding signal (z-score),[40],-0.054
same,glycan array binding signal (z-score),[41],-0.091
same,glycan array binding signal (z-score),[42],-0.076
same,glycan array binding signal (z-score),[43],0.004
same,glycan array binding signal (z-score),[44],4.06
same,glycan array binding signal (z-score),[45],-0.076
same,glycan array binding signal (z-score),[46],-0.04
same,glycan array binding signal (z-score),[47],-0.072
